Sampled rows, rich in hits. Any-hit rate of the full collection: about 3.9%.
USP2a inh – qHTS Assay for Inhibitors of Ubiquitin-specific Protease USP2a Using CHOP2 as the Reporter. USP2 core, Ub-CHOP2 coupled fluorogenic reporter, 485/531. 330,000 compounds, 0.01% hits. Ubiquitin carboxyl-terminal hydrolase 2 (Homo sapiens), O75604. Potency, µM (doses to about 38.3 µM), without a hit: at the top dose activity change, negative = inhibition, actives largely listed as inhibitors;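 note: potency is the fitted concentration of half-maximal effect; plate controls were DMSO wells for no effect and full inhibition by NEM control for full effect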
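Cell-free coupled assay: 10nM USP2 core preincubated 30min RT with compound in Tris-HCl pH 8.0/CaCl2/CHAPS buffer, then 25nM Ub-CHOP2 and 25nM reporter substrate; fluorescence (Ex 485/Em 531) read after 60min RT, normalized to NEM inhibition, concentration-response curves fitted.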
D1 antagonist – Antagonist of Human D 1 Dopamine Receptor: qHTS; HEK293 TREx D1 cells, calcium flux, dopamine EC80; hits give low values; activity change, negative = inhibition, % at 10 µM; 360,000 compounds, 3.2% hits; AID 504652, 2011; in the data active = activity change below about -30%; note: % is set by controls: 0 for no effect and ±100 for the full control effect
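Calcium flux readout: force-coupled, inducible Hek293 Trex D1 line, cells induced overnight at 30 C with tetracycline, dye-loaded 30–90 min at RT. Antagonism scored against EC80 dopamine challenge given 180 s after compound.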
Eya2 phos inh – qHTS Assay for Inhibitors of the Phosphatase Activity of Eya2. Protein phosphatase EYA2 (Homo sapiens), O00167. Potency, µM (top dose mostly 76.9 µM), inactives show at the top dose activity, negative = inhibition, usual class: inhibitors. recombinant Eya2, OMFP fluorescence dephosphorylation (OMFP is methylfluorescein phosphate). 330,000 compounds, 0.006% hits; note: potency is the fitted concentration of half-maximal effect; % is set by controls: 0 for no effect and ±100 for the full control effect
Target sequence (O00167 whole entry, looked up): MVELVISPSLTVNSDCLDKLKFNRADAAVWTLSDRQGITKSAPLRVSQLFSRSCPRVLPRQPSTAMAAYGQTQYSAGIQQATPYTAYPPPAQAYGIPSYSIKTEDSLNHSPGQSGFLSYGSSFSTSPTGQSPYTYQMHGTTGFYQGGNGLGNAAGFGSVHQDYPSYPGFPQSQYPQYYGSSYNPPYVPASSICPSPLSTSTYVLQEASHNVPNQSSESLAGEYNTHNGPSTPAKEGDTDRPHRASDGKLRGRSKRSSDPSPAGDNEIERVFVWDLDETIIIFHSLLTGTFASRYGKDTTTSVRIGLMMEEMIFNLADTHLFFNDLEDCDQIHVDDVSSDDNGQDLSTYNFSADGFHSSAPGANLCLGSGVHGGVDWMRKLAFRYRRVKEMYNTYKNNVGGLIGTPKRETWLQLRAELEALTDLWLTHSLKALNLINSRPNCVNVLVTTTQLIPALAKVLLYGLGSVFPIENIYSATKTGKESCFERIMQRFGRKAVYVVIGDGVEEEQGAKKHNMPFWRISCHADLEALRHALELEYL
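Eya2 (0.2 uM) preincubated 10 min at ambient with compound, then OMFP substrate added at 50 uM; 10 min reaction in 50 mM HEPES pH 7.5, 50 mM NaCl, 5 uM MgCl2, 0.05% BSA, 1 mM DTT. Fluorescence read at Ex 485/Em 525 nm.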
GALK inh – qHTS Assay for Inhibitors of Human Galactokinase (GALK). 270,000 compounds, 0.007% hits. Potency, µM (titrated, usually from 57.5 µM), inactives show at the top dose activity change, negative = inhibition, actives largely listed as inhibitors. P51570. Purified GALK, Kinase-Glo residual ATP luminescence. AID 1868, 2009; note: potency is the fitted concentration of half-maximal effect; % is set by controls: 0 for no effect and ±100 for the full control effect
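GALK at 5 nM final was combined with compound, 35 uM ATP and 100 uM galactose in HEPES pH8.0 with MgCl2 and DTT. The reaction ran one hour at room temperature before luminescent ATP detection.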
D1 agonist – Allosteric Agonists of the Human D1 Dopamine Receptor: qHTS; D(1A) dopamine receptor (Homo sapiens), P21728; HEK293 T-REx D1 cells, calcium flux, agonist mode; activation, % at 2 µM; 360,000 compounds, 1% hits; in the data active = activation above about 30%; note: 0% is about no effect
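Tetracycline-induced HEK293 TREx D1 cells, force-coupled to calcium signalling, were dye-loaded with a no-wash calcium kit. Compound was pin-added after a 10 s baseline. Fluorescence was read kinetically at 1 cycle/s for 180 s, with calcium rises flagged as agonism.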
D1 PAM – Potentiators of Human D1 Dopamine Receptor: qHTS. 360,000 compounds, 0.036% hits. HEK293 TREx D1 cells, calcium flux, dopamine EC20 potentiation. AID 504651, 2011. potentiation, % at 10 µM. D(1A) dopamine receptor (Homo sapiens), P21728; in the data active = potentiation above about 30%; note: 0% is about no effect
* marks the source's active call; other numbers are inactive results; ? = inconclusive; / = no result given; ! = not confirmed by another sample; [ ] = another dose, or the depositor's remark. Unless noted, calls come from the whole dose curve; as a rule, active = well fitted inhibition curve with a large enough effect; inconclusive = small, poorly fitted or top-dose-only effect, or effect the other way; inactive = flat fitted curve, though single readings scatter.

SMILES	USP2a inh	D1 antagonist	Eya2 phos inh	GALK inh	D1 agonist	D1 PAM
C=CCn1c(SCC(=O)N2CCCC2=O)nc2sc(CC)cc2c1=O	0%	4	2%	/	7	-2
CCOC(=O)CC(NC(=O)Cn1nnc(-c2ccccc2Cl)n1)c1ccc(OC)cc1 (configuration not stated)	6%	-10	12%	-1%	65*!	-4
COc1ccccc1NC(=O)C1CCC(CNS(=O)(=O)c2ccc3c(c2)CC(C)N3C(C)=O)CC1 (configuration not stated)	/	9	/	/	1	-4
CCOC(=O)c1c(S(=O)(=O)N2CCCC(C(=O)N3CCN(c4ccccc4)CC3)C2)c(C)n(C)c1C (configuration not stated)	/	23	/	/	2	-1
Cc1ccccc1NC(=O)CSc1nnc(-c2cccc(Cl)c2)o1	/	-7	/	/	3	1
O=C(Cn1cc(SCc2ccc(F)cc2)c2ccccc21)N1CCCC1	/	-30*	/	/	6	-5
CC(C)n1cc(/C=C2/NC(=O)N(c3cccc(Cl)c3)C2=O)c2ccccc21	-1%	-53*	-9%	-4%	0	-10
Cc1[nH]c2ccccc2c1/C=N/NC(=O)CCC(=O)Nc1ccccc1	2%	-48*	-9%	12%	1	-4
Cc1ccc(OCCCCNC2CCCCC2)c(C)c1	-5%	-19	-11%	1%	57*	-5
COc1ccc(CCNC(=O)CCn2c(=O)c3ccccc3n(CC(=O)Nc3cccc(C)c3)c2=O)cc1OC	/	-7	/	/	0	0
Nc1c(Cl)cc(C2=NCCn3c2c2ccc([N+](=O)[O-])cc2[n+]3[O-])cc1Cl	3%	-33*	7%	/	1	-10
Nc1c(C(=O)c2ccccc2)sc2nsc(SCCN3CCOCC3)c12	3%	-42*	?	0%	194*	4
Fc1ccc(Nc2nc(-c3ccncc3)cs2)cc1	0%	-52*	14%	8%	1	-11
N#CC1=C(N)N(c2cccc(Cl)c2)C2=C(C(=O)CCC2)C1c1cc(CN2CCOCC2)cs1 (configuration not stated)	/	7	/	/	1	1
CC(/C=N/NC(=O)c1ccccc1F)=C\c1ccccc1	-1%	-35*	-5%	-2%	-1	-12
COc1cccc(CNC(=O)N2CCC(CN3CCC(C)CC3)CC2)c1	/	5	/	/	2	-4
Cc1nn(C2CCS(=O)(=O)C2)c2nc(C3CC3)cc(C(=O)Nc3cccc(C#N)c3)c12 (configuration not stated)	-1%	-36*	-10%	/	6	-6
C=CCc1ccccc1OCC(O)CN1CCN(Cc2ccc3c(c2)OCO3)CC1 (configuration not stated)	-2%	-71*	-14%	1%	14	-10
CCOc1ccc(CNC(=O)CN2C(=O)C3CCCCN3c3ccc(C(=O)N4CCCC4)cc32)cc1 (configuration not stated)	/	4	/	/	0	-3
Cc1nc2ncnn2c(C)c1CCC(=O)O	0%	-37*	17%	-1%	1	-2
CCC1CN(C(=O)N2CCC(C(=O)NCCC3=CCCCC3)CC2)c2cc(C)ccc2O1 (configuration not stated)	/	-31*	/	/	1	-3
Cc1ccc2c(c1)c(N1CCCC1=O)c(C(=O)Nc1ccc(F)cc1F)n2C	/	4	/	/	-2	-1
CCOc1ccccc1N(C)S(=O)(=O)c1ccc2c(c1)CC(C)N2C(=O)C1CC1 (configuration not stated)	-7%	-32*	-1%	-6%	20	-8
CC(C)n1cc(/C=C2\NC(=O)N(c3cccc(Cl)c3)C2=O)c2ccccc21	-5%	-68*	-15%	2%	2	-10
O=[N+]([O-])c1ccc2c(c1)S(=O)(=O)C=C2	/	/	-1%	/	/	/
SMILES	USP2a inh	D1 antagonist	Eya2 phos inh	GALK inh	D1 agonist	D1 PAM
COc1ccc(OC)c(-c2noc(N3CCN(c4cccc(C(F)(F)F)c4)CC3)n2)c1	/	-6	/	/	8	-3
COc1ccc(CCNc2oc(COc3ccccc3F)nc2C#N)cc1	-1%	-67*	0%	0%	3	-10
CN(C)CCCN(C(=O)c1ccc(Br)s1)c1nc2ccc(F)cc2s1	/	5	/	/	10	-3
CCCCC[n+]1ccn(-c2nc3ccccc3nc2[N-]S(=O)(=O)c2ccccc2)c1	-1%	-2	-16%	0%	0	0
Cc1cccc(-n2nnnc2S(C)(=O)=O)c1	/	-51*	/	/	4	-1
CCCC(CCC)C(=O)Nc1ccncc1	-1%	-7	-8%	-3%	17	-3
Cc1csc(=O)n1CCC(=O)OCC(=O)NNC(=O)c1ccc(Cl)cc1	1%	32	9%	/	1	-7
COc1ccc(C(=O)c2ccc(Br)cc2)c2ccccc12	-1%	-40*	-5%	-2%	0	-6
COc1ccccc1NC(=O)CN1C(=O)C(c2ccc(F)cc2)=NC12CCCCC2	/	-4	/	/	0	2
CC1=C(C(=O)NC2CCCc3c2cnn3-c2cccc(C)c2C)OCCO1 (configuration not stated)	0%	-15	18%	6%	18	-8
Cc1cccc(C)c1NC(=O)c1cc(S(=O)(=O)N2CCc3ccccc32)cn1C	0%	-47*	-11%	/	10	-16
COc1ccc(-c2cc(=O)c3cc(O)ccc3o2)cc1	-1%	-34*	4%	-1%	-2	-2
COc1ccc(S(=O)(=O)Nc2cccc(-c3ccc(N4CCCC4)nn3)c2)cc1F	/	-23	/	/	4	-1
O=C(CSCc1cnn(-c2ccccc2)c1-n1cccc1)Nc1ccc(F)cc1F	/	-20	/	/	1	0
O=C(Nc1ccc(Oc2ccc(Br)cc2)cc1)C1=CC=CN2CCS(=O)(=O)N=C12	0%	-48*	1%	/	10	-9
Cc1cc(/C=N/NC(N)=S)c(C)n1-c1cccc(Cl)c1	0%	-2	-6%	0%	13	-3
Cc1cc(C)cc(NC(=O)c2nnn(Cc3cc(C)ccc3C)c2N)c1	-2%	-44*	6%	0%	10	0
CC1(C)CC(=O)C(C=Nc2cc(C(=O)c3ccccc3)ccc2N)=C(O)C1	14%	-45*	-9%	0%	13	-14
